# Data: PubChem BioAssay (NCI)
# Compounds without any hit were thinned out: in the full panel of roughly 83,000, 20% have a hit.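 Plates (96-well) were seeded with cells, treated with compound at one concentration, and incubated for 48 hours before percent growth was determined.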 A number with no mark means an inactive call. Calls of active or inactive are those of the source. How the source made its calls: active means growth percent below 10; inactive means the rest.
# Tested on: SNB-75 CNS
# Experiment: NCI-60 one-dose screen, 48 h (100 = growth as untreated, 0 = no growth, -100 = all killed)
# Settings: 10 µM unless noted
row,SMILES,growth
1,COc1ccc(C(O)c2cc3c(N)c(C(=O)Nc4cccc(Br)c4)sc3nc2C)cc1 (stereo not given),24.4%
2,CC/C(=C(/c1ccc(Cl)cc1)c1ccc(OCCN2CCCCC2)cc1)c1ccc(OC)cc1,103%
3,CCOC(=O)c1c2c(n3cccc(F)c13)C(=O)c1ncccc1C2=O,28.7%
4,CC(=O)O[C@@H]1C[C@]2(C(C)C)O[C@@]1(C)[C@@H]1CCC(C)=C1[C@@H]2OC(=O)/C=C/c1ccccc1,89.1%
5,O=C(O)c1ccc(-n2cc(/C=N/Nc3ccccc3)c(-c3ccc(F)cc3F)n2)cc1,78.2%
6,O=C(NCc1ccc(Cl)cc1Cl)C1CCC(=O)N1c1cccs1 (stereo not given),77.6%
7,CCSc1oc(-c2ccccc2)nc1[P+](c1ccccc1)(c1ccccc1)c1ccccc1,2.74% (active)
8,O=C1C(=O)N(Cc2ccc(-c3ccccc3)cc2)c2ccc(OC(F)(F)F)cc21,39.3%
9,Cc1nc2sc(C(=O)Nc3ccc(Br)cc3)c(N)c2cc1C(O)c1ccccc1 (stereo not given),62.6%
10,O=C(Cn1cc(CSc2nc3ccccc3o2)nn1)Nc1ccc(F)cc1F,103%
11,COC(=O)c1nc(-c2ccc(C)cc2)oc1S(=O)(=O)c1cccc(OC)c1,83.3%
12,COc1ccc(C/C(C)=C(/c2ccc(OCCN(C)C)cc2)c2ccc(OC(=O)NCc3ccccc3)cc2)cc1,77.7%
13,COc1ccc(/C=C(\C#N)n2nnc3cc(F)c(F)cc32)cc1,70.9%
14,COC(=O)c1c2c(c(C)[n+]([O-])c1C)C(=O)C(NCc1cccc(OC)c1)=CC2=O,132%
15,COc1ccc(-c2nc3cc(C(=O)NCc4ccccc4)ccc3n2C2CCCCC2)cc1,64.3%
16,CCN(CC)CCn1c2ccc(OC)cc2c2sc3cc(OC)ccc3c(=O)c21,85.9%
17,COc1ccc(C(=O)N2c3ccccc3Sc3ccccc32)c(OC)c1,18.5%
18,CCN1CCN(C(=O)[C@]23CCC(C)(C)C[C@@H]2C2=CC[C@@H]4[C@@]5(C)CCC(=O)C(C)(C)[C@@H]5CC[C@@]4(C)[C@]2(C)CC3)CC1,15.6%
19,Clc1ccc2c(NC3CCC(N4CCOCC4)CC3)ccnc2c1 (stereo not given),82.7%
20,CCCOC(=O)Nc1nc2ccc(SCC(C)C)cc2s1,28.6%

row,SMILES,growth
1,COc1ccc(Nc2ncc(Br)c(NCCCNC(=O)c3cccs3)n2)cc1,48.9%
2,N#Cc1c(-c2ccccc2)cc(-c2ccc(Nc3nc(Nc4ccc(Cl)cc4)nc(Nc4ccc(Cl)cc4)n3)cc2)nc1N,66%
3,COC(=O)c1c(C)c2n(c1C)C(=O)C(c1ccccc1)=C2,53.2%
4,COc1ccc(Nc2ncc(Br)c(NCCCNC(=O)C3CCCC3)n2)cc1,51.1%
5,C=CCn1c(C)nc2ccc(Nc3nc(Nc4ccc5nc(C)n(CC=C)c5c4)c4ccccc4n3)cc21,-95.2% (active)
6,O=C(O)c1cn(C2CC2)c2cc(N3CCN(Cc4ccc5ccccc5c4O)CC3)c(F)cc2c1=O,-14.4% (active)
7,N#C/C(=C\c1c(-c2ccccc2)[nH]c2ccccc12)C(N)=O,32.5%
8,COc1ccc(C2CC(c3ccc(Nc4nc(Nc5ccccc5)nc(Nc5ccccc5)n4)cc3)=NN2C(C)=O)cc1 (stereo not given),89.8%
9,COc1cc2c(c(OC)c1OC)CCC(c1cccc(C(=O)Nc3cccc(Cl)c3)c1)O2 (stereo not given),63.7%
10,COc1cc(OCc2cccc(Br)c2C)cc(OC)c1C=O,90.2%
11,COC1=CC(c2ccc[nH]2)=N/C1=C\c1[nH]c(C)c(C(=O)OC(C)C)c1C,-15.7% (active)
12,CCCc1c(OC(=O)c2ccccc2)nc2[nH]c(=O)sc2c1C,88.9%
13,CN(C)c1ccc(-c2c(C#N)c(N)nn2C(=O)c2ccc(NC(=O)c3ccccn3)cc2)cc1,102%
14,CC1CCN(CCOc2ccc(CNc3ccc4nc(CCC5CCCCC5)[nH]c4c3)cc2)CC1,59.7%
15,COc1cc2c(cc1OCCCN1CCN(CCCOc3cc4c(cc3OC)C(=O)N3CCC[C@H]3C=N4)CC1)C=CC(C)(C)O2,-98.2% (active)
16,Oc1c(I)cc(I)cc1CNCCN(Cc1ccccn1)Cc1ccccn1,-57.2% (active)
17,O=CN1N=C(c2cccc(Nc3ccnc4cc(Cl)ccc34)c2)CC1c1ccccc1 (stereo not given),-9.35% (active)
18,COc1cc2c(cc1OC)C(C)N(S(N)(=O)=O)CC2 (stereo not given),87.6%
19,CCCC/C(CC)=N\NS(=O)(=O)c1ccc([N+](=O)[O-])cc1,90.4%
20,O=[N+]([O-])c1ccc(O)cc1Br,92.7%

# Tested on: SNB-19 CNS
# Experiment: as above
# Settings: 10 µM unless noted
row,SMILES,growth
1,COc1ccc(C(O)c2cc3c(N)c(C(=O)Nc4cccc(Br)c4)sc3nc2C)cc1 (stereo not given),24.6%
2,CC/C(=C(/c1ccc(Cl)cc1)c1ccc(OCCN2CCCCC2)cc1)c1ccc(OC)cc1,72.4%
3,CCOC(=O)c1c2c(n3cccc(F)c13)C(=O)c1ncccc1C2=O,11.3%
4,CC(=O)O[C@@H]1C[C@]2(C(C)C)O[C@@]1(C)[C@@H]1CCC(C)=C1[C@@H]2OC(=O)/C=C/c1ccccc1,102%
5,O=C(O)c1ccc(-n2cc(/C=N/Nc3ccccc3)c(-c3ccc(F)cc3F)n2)cc1,84.3%
6,O=C(NCc1ccc(Cl)cc1Cl)C1CCC(=O)N1c1cccs1 (stereo not given),99.9%
7,CCSc1oc(-c2ccccc2)nc1[P+](c1ccccc1)(c1ccccc1)c1ccccc1,12.4%
8,O=C1C(=O)N(Cc2ccc(-c3ccccc3)cc2)c2ccc(OC(F)(F)F)cc21,43.2%
9,Cc1nc2sc(C(=O)Nc3ccc(Br)cc3)c(N)c2cc1C(O)c1ccccc1 (stereo not given),67.7%
10,O=C(Cn1cc(CSc2nc3ccccc3o2)nn1)Nc1ccc(F)cc1F,101%
11,COC(=O)c1nc(-c2ccc(C)cc2)oc1S(=O)(=O)c1cccc(OC)c1,101%
12,COc1ccc(C/C(C)=C(/c2ccc(OCCN(C)C)cc2)c2ccc(OC(=O)NCc3ccccc3)cc2)cc1,85.6%
13,COc1ccc(/C=C(\C#N)n2nnc3cc(F)c(F)cc32)cc1,59.1%
14,COC(=O)c1c2c(c(C)[n+]([O-])c1C)C(=O)C(NCc1cccc(OC)c1)=CC2=O,19.2%
15,COc1ccc(-c2nc3cc(C(=O)NCc4ccccc4)ccc3n2C2CCCCC2)cc1,98.2%
16,CCN(CC)CCn1c2ccc(OC)cc2c2sc3cc(OC)ccc3c(=O)c21,28.9%
17,COc1ccc(C(=O)N2c3ccccc3Sc3ccccc32)c(OC)c1,31.7%
18,CCN1CCN(C(=O)[C@]23CCC(C)(C)C[C@@H]2C2=CC[C@@H]4[C@@]5(C)CCC(=O)C(C)(C)[C@@H]5CC[C@@]4(C)[C@]2(C)CC3)CC1,71.1%
19,Clc1ccc2c(NC3CCC(N4CCOCC4)CC3)ccnc2c1 (stereo not given),79.3%
20,CCCOC(=O)Nc1nc2ccc(SCC(C)C)cc2s1,53.9%

row,SMILES,growth
1,COc1ccc(Nc2ncc(Br)c(NCCCNC(=O)c3cccs3)n2)cc1,56.8%
2,N#Cc1c(-c2ccccc2)cc(-c2ccc(Nc3nc(Nc4ccc(Cl)cc4)nc(Nc4ccc(Cl)cc4)n3)cc2)nc1N,100%
3,COC(=O)c1c(C)c2n(c1C)C(=O)C(c1ccccc1)=C2,85.7%
4,COc1ccc(Nc2ncc(Br)c(NCCCNC(=O)C3CCCC3)n2)cc1,35.2%
5,C=CCn1c(C)nc2ccc(Nc3nc(Nc4ccc5nc(C)n(CC=C)c5c4)c4ccccc4n3)cc21,30.6%
6,O=C(O)c1cn(C2CC2)c2cc(N3CCN(Cc4ccc5ccccc5c4O)CC3)c(F)cc2c1=O,78.3%
7,N#C/C(=C\c1c(-c2ccccc2)[nH]c2ccccc12)C(N)=O,89.6%
8,COc1ccc(C2CC(c3ccc(Nc4nc(Nc5ccccc5)nc(Nc5ccccc5)n4)cc3)=NN2C(C)=O)cc1 (stereo not given),88.7%
9,COc1cc2c(c(OC)c1OC)CCC(c1cccc(C(=O)Nc3cccc(Cl)c3)c1)O2 (stereo not given),76.5%
10,COc1cc(OCc2cccc(Br)c2C)cc(OC)c1C=O,91.8%
11,COC1=CC(c2ccc[nH]2)=N/C1=C\c1[nH]c(C)c(C(=O)OC(C)C)c1C,21.1%
12,CCCc1c(OC(=O)c2ccccc2)nc2[nH]c(=O)sc2c1C,96%
13,CN(C)c1ccc(-c2c(C#N)c(N)nn2C(=O)c2ccc(NC(=O)c3ccccn3)cc2)cc1,99.4%
14,CC1CCN(CCOc2ccc(CNc3ccc4nc(CCC5CCCCC5)[nH]c4c3)cc2)CC1,62.3%
15,COc1cc2c(cc1OCCCN1CCN(CCCOc3cc4c(cc3OC)C(=O)N3CCC[C@H]3C=N4)CC1)C=CC(C)(C)O2,-94.6% (active)
16,Oc1c(I)cc(I)cc1CNCCN(Cc1ccccn1)Cc1ccccn1,16.7%
17,O=CN1N=C(c2cccc(Nc3ccnc4cc(Cl)ccc34)c2)CC1c1ccccc1 (stereo not given),40.3%
18,COc1cc2c(cc1OC)C(C)N(S(N)(=O)=O)CC2 (stereo not given),97.6%
19,CCCC/C(CC)=N\NS(=O)(=O)c1ccc([N+](=O)[O-])cc1,95.2%
20,O=[N+]([O-])c1ccc(O)cc1Br,98.6%
